Pf Dd2 inh = qHTS Primary assay for Inhibitors of Plasmodium falciparum Dd2 growth in vitro; 4.3% of 120,000 active; P. falciparum Dd2 growth, SYBR Green, 72 h; Potency, µM (titrated, usually from 28.9 µM), most hits filed as inhibitors; AID 1347417, 2020; active = well fitted inhibition curve with a large enough effect; also: nearly all actives have a fitted effect of over 65% in size
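Readout: SYBR Green fluorescence, 485 nm excitation, 535 nm emission, after ~16 h lysis at 37C. Before that, Dd2-infected red cells (2.5% hematocrit) grew 72 h with compound, 29 uM top final concentration.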
Of the large screens only hits and unclear results are named; the others gave an inactive call. This excerpt belongs to a sample that is enriched for hits.

COc1ccccc1CN1CCc2nc(C(=O)N3CCOCC3)oc2CC1	none
CC(C)CCN(C)C1CCCc2ccccc21 (stereo not given)	none
COC[C@H]1NC(=O)CC[C@H]1C(=O)NCCCc1ccccc1	none
CN(Cc1cccnc1)C(=O)C1C2C(=O)N(c3ccc(CCO)cc3)C[C@@]23C=C[C@@H]1O3 (stereo not given in full)	none
COc1ccc(-c2cc3ccc(O)c(CN4CCCCC4C)c3oc2=O)cc1OC (stereo not given)	Pf Dd2 inh 7.1µM
CCNC(=O)c1cccc2c1CCN2C(=O)Nc1ccc(C)cc1	none
COc1cc(Cl)cc(CN2CCC3(CCOCC3)CC2)c1OC	none
CN(C)CCNC(=O)c1nc2nc(-c3ccccc3)c(-c3ccccc3O)cc2n1C	Pf Dd2 inh 5.6µM
CCOc1ccccc1NC(=O)CSc1nc2cc(OC)c(OC)cc2c2nc(-c3ccccc3)nn12	none
C[C@H](O)c1c(-c2ccc(F)cc2)noc1C(=O)N1CCC1	none
O=C1CC(c2ccccc2)N(C(=O)CNC(=O)c2[nH]nc3c2COc2ccccc2-3)CCCCCN1 (stereo not given)	Pf Dd2 inh 2.5µM
O=C(Nc1ccc2oc(-c3cccnc3)nc2c1)c1cccc(Br)c1	none
Cc1n[nH]c(C)c1S(=O)(=O)N(CC(=O)NC(C)c1ccccc1)c1ccc(C(C)C)cc1 (stereo not given)	none
O=C(C[C@@H]1O[C@H](CNC(=O)c2ccccc2)[C@@H](O)[C@H]1O)NC1CC1	none
COc1ccc(-c2ccc3c(c2)C(=O)N2CC[C@H](NC(=O)CSC)[C@H]2C(=O)N3)cc1	none
CCCCNc1cc(N2CCN(C3CCCCC3)CC2)c2noc3c2c1C(=O)c1ccccc1-3	Pf Dd2 inh 2.5µM
COc1ccc(Cl)cc1-c1ccc2c(c1)C(=O)N1C[C@H](O)C[C@H]1C(=O)N2	none
O=C1CCC2(CCN(c3nc4ccccc4s3)CC2)CN1Cc1cccnc1	none
Cc1ncsc1CN1CCCC(C(=O)NCc2ccccc2)CCNC(=O)CC1 (stereo not given)	none
O=C1CC(c2noc(-c3ccccc3)n2)CN1c1ccc(F)c(Cl)c1 (stereo not given)	none
CNC(=O)CCn1ncc2cc(OCc3ccccc3-c3ccccc3COC)ccc21	Pf Dd2 inh 3.98µM
Cc1ccc2nc(CO[C@H]3CN(C(=O)c4ccccc4)C[C@H]3F)[nH]c2c1	none
Cc1noc(-c2cccn3c(CNC(=O)c4ccc(C(C)(C)C)cc4)nnc23)n1	none
CC(=O)N1CCC2(CC1)C(=NC1CCCC1)NC(=O)N2c1cc(F)cc(F)c1	none
COc1ccccc1NC(=O)Cn1cnc2c(nc3n2CCCCC3)c1=O	none
CCOC(=O)c1ccc(NC(=O)CC2Nc3cccc4cccc(c34)NC2=O)cc1 (stereo not given)	Pf Dd2 inh 10µM
O=C1NCCCCCCN[C@H]2C[C@H](C(=O)N3CCc4ccccc4C3)C[C@@H]12	Pf Dd2 inh 6.31µM
COCCn1nc2n(c1=O)CCN(C(=O)c1ccc(Br)o1)CC2	none
COc1ccc(N2CC(C(=O)NC3CC3)NC2=O)cc1 (stereo not given)	none
O=C(CCn1ccn2nc3c(c2c1=O)CCCC3)NCCCc1ccccc1	none
Cn1c(CO[C@H]2CN(C(=O)c3ccc(Cl)cc3)C[C@H]2F)nc2ccccc21	none
COc1ccc(-c2cn3c(n2)sc2cc(C(=O)Nc4ccc(C)cc4C)ccc23)cc1	none
CC(C)(C)C1CCc2c(sc(NC(=O)c3ccco3)c2C(=O)Nc2ccccc2Cl)C1 (stereo not given)	none
CCOc1ccccc1NC(=O)Cn1c(=O)n(Cc2ccccc2)c(=O)c2c3c(sc21)CN(C(C)=O)CC3	none
CC(C)CCNC(=O)N1CCC2(CC1)C(=O)N(C)c1ccccc12	none
O=C(NCc1ccccc1F)c1ccc2c(c1)CN(Cc1ccncc1)CCO2	none
O=C(Cn1nc2n(c1=O)CCCCC2)N1CCN(c2ccc(F)cc2)CC1	none
O=C(Nc1nc2n(n1)C(c1ccc(F)cc1)C=C(c1ccc(Cl)cc1)N2)c1ccc([N+](=O)[O-])cc1 (stereo not given)	Pf Dd2 inh 4µM
CN1C[C@@H](NC(=O)c2cnccn2)C[C@H]1c1nc(-c2ccc(OC(F)(F)F)cc2)no1	Pf Dd2 inh 14µM
Cc1cccc2c1nc1n2[C@@H](CNC(=O)c2ccncc2)COC1	none
CCOc1ccccc1CN1CCC[C@H]1C(=O)N1CCCCCCNC(=O)CC1	Pf Dd2 inh 6.3µM
CC(C)CNC(=O)N1CCC2(CC1)CC(N(C)Cc1ccccc1)CCO2 (stereo not given)	none
COc1ccc(NC(=O)C(C)(C)Oc2nn(C(C)C)c3ccc(CN4CCOCC4)cc23)cc1	none
O=C(Nc1ccccc1Oc1cccnc1)C1CCCN1C(=O)CC1CCCC1 (stereo not given)	none
COC[C@@H]1[C@H](C(=O)NCCC2=CCCCC2)CCC(=O)N1C	none
Cc1ccc(-c2noc(CCCC(=O)N3CCc4nc5cc(-c6ccccc6)[nH]n5c(=O)c4C3)n2)cc1	none
CCN(CC)c1ccc(C2C(C(N)=O)=C(C)Nc3ncnn32)cc1 (stereo not given)	none
